Screening results as filed in PubChem.
Most compounds without a hit are left out; they make up all but 4.1% or so of the library.
hgDAF12 agonist: activates the H. glycines DAF-12 receptor ligand-binding domain; HEK293 GAL4-hgDAF12 UAS-luciferase reporter, agonist luminescence; normalized to butyrate control; activation, % at 6.8 µM; 1.8% of 370,000 active; AID 687014;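 active = activation above a cutoff set at the mean of all screened compounds plus 3 SD, cut at about 10% in these data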;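 note: 0% = DMSO wells and 100% = sodium butyrate wells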
DAX1 inh-1: blocks DAX1 repression of SF-1 activated StAR promoter. HEK293T StAR-luciferase reporter, SF-1/DAX-1 repression relief. inhibition, % at 6.8 µM. 1.1% of 370,000 active;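 active = inhibition above the mean over all tested compounds plus 3 SD, cut at about 3.6% in these data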;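 note: 0% = DAX-1 cells with DMSO and 100% = cells lacking DAX-1 with DMSO; higher inhibition means more luminescence from relief of DAX-1 repression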
DAX1 inh-2: inhibits human nuclear receptor DAX1; P51843; HEK293 Gal4-DAX1 luciferase reporter, luminescence; inhibition, % at 6.75 µM; 0.99% of 340,000 active;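 active = inhibition above the mean over all tested compounds plus 3 SD, cut at about 4.2% in these data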;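 note: 0% = DAX1-transfected cells with DMSO and 100% = empty-vector control cells with DMSO; inhibition shows as a rise in luminescence from relieved DAX1 repression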
Target sequence (P51843 207-470 limits assumed): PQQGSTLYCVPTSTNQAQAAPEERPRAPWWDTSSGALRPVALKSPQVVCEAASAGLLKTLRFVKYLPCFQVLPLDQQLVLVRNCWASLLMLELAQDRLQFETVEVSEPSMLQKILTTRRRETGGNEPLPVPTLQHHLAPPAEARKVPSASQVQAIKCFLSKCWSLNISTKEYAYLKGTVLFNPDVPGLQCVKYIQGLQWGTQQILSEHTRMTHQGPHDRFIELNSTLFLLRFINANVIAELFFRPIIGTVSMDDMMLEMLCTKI
hcDAF12 agonist: activates DAF-12 receptor from parasite H. contortus. 1.4% of 370,000 active. HEK293 hcDAF-12 lit1-tk-luc reporter, luminescence; 0% DMSO, 100% Δ7-dafachronic acid. AID 652067. activation, % at 6.8 µM;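 active = activation above the mean of all tested compounds plus 3 SD, cut at about 5.5% in these data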;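 note: 100% = response to 3 µM Δ7-dafachronic acid high control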
ssDAF-12 act: activators of S. stercoralis DAF-12 nuclear receptor; 1% of 370,000 active; activation, % at 6.8 µM; HEK293 ssDAF-12/GRIP1 lit1-tk-luc reporter, luminescence; % of 3 µM dafachronic acid response; AID 652126;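 active = activation above the mean over all tested compounds plus 3 SD, cut at about 0.9% in these data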;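 note: 0% = DMSO-only wells and 100% = 3 µM delta7-dafachronic acid wells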
LXRb hcDAF ctr: LXR-beta agonism as hcDAF-12 counter-screen; shares compounds with hcDAF12 agonist; HEK293 Gal4-LXR tk-luc reporter, luminescence, 24 h; normalized: DMSO 0%, positive control 100%; activation, % at 6.8 µM; 3,400 tested, under 10 active; AID 743027;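 active = mean percent activation of the reporter above a cutoff set as the average over tested compounds plus their standard deviation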
hcDAF12 ag: confirmation of H. contortus DAF-12 agonists. 61% of 3,400 active. shares compounds with hcDAF12 agonist. activation, % at 6.8 µM. HEK293 hcDAF-12 lit1-tk-luc reporter, luminescence; % of Δ7-dafachronic acid response;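 active = mean activation across triplicate tests above the threshold derived from the earlier primary screen, cut at about 5.5% in these data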;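 note: 0% = DMSO only wells and 100% = 3 µM Δ7-dafachronic acid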
An asterisk follows results filed as active; . = no result shown.

SMILES	hgDAF12 agonist	DAX1 inh-1	DAX1 inh-2	hcDAF12 agonist	ssDAF-12 act	LXRb hcDAF ctr	hcDAF12 ag
CCOc1ccccc1N(C(=O)Nc1ccc(Cl)cc1)C1=NCCS1	2	1	-1	5	-1	.	.
CC(=O)CSc1nnc(-c2ccc(S(=O)(=O)N3CCCC3)cc2)n1C	0	0	1	1	-1	.	.
COC(=O)c1ccc(NC(=S)Nc2ccc(O)cc2)cc1	-1	-1	0	0	0	.	.
CC(C)[C@H](NC(=O)[C@@H]1Cc2ccccc2CN1)C(=O)Nc1ccc2c(c1)OCO2	3	1	1	-1	0	.	.
O=C(CSc1nc2cc(Cl)ccc2s1)c1ccco1	3	2	2	9.7*	0	0	3
COc1ccc2nc(-c3ccc(F)cc3)sc2c1	11*	3	-2	9.3*	1.0*	1	6.7*
CC(=O)Nc1ccc(C(=O)N(C)C(C(=O)Nc2ccc(C)cc2)c2ccccn2)cc1 (stereo unspecified)	1	0	-1	4	0	.	.
CC(C)c1ccc(-c2cc(C(=O)NN3CCN(C)CC3)c3ccccc3n2)cc1	9	2	-2	7.3*	1	0	6.0*
COc1cccc(N2CCN(CC(=O)NCc3ccc(F)cc3)CC2)c1	0	-1	.	-3	-2	.	.
CCOC(=O)Nc1ccc2c3c(cccc13)-c1ccccc1-2	7	4.2*	1	8.2*	0	0	7.7*
COC(=O)[C@]12C[C@H](CC(=O)NCc3cccc(C(F)(F)F)c3)C(=O)N(Cc3ccccc3)C1=C[C@H](C(C)(C)C)O[C@@H]2C	-1	0	.	-1	-1	.	.
C=CCNc1nnc(Cl)c2ccccc12	.	.	-2	.	.	.	.
C[C@H](CO)N1C[C@H](C)[C@@H](CN(C)C(=O)Nc2ccc3c(c2)OCO3)Oc2ccc(NC(=O)Cc3ccccc3)cc2C1=O	0	0	1	1	-1	.	.
c1ccc(N/N=C(\Cc2nc3ccccc3[nH]2)c2ccccc2)cc1	8	1	1	4	-1	.	.
CCc1ccc(NS(=O)(=O)c2ccc3[nH]cc(C(=O)N4CCc5ccccc54)c(=O)c3c2)cc1	10	3	2	7.3*	1.2*	1	5.7*
Cc1ccc2nc(-c3ccc(N)cc3)sc2c1	9	4.2*	.	11*	1.6*	2	13*
Cc1ccc2c(c1)C1CS(=O)(=O)N(Cc3ccc(F)cc3)CN1C2 (stereo unspecified)	0	-1	.	-1	-1	.	.
CCOc1ccc(N(CC(=O)NCc2ccc(F)cc2)S(=O)(=O)c2c(C)noc2C)cc1	-2	-1	1	-2	-1	.	.
Cc1cc(NC(=O)CSc2nc3cc(Cl)ccc3s2)no1	3	1	1	2	-1	.	.
O=C(Nc1ccc2c(c1)CCC2)c1cccc(OC(F)F)c1	11*	3	.	7.4*	1.3*	1	4
CCc1nnc(NC(=O)CCN2C(=O)C3CCCCC3C2=O)s1 (stereo unspecified)	0	1	0	1	0	.	.
CC(C)(C)c1ccc(/C=C/C(=O)NC2=NCCS2)cc1	7	4	-1	6.6*	0	1	5.7*
C=CCN1C=CC(=CC=C(C#N)C#N)C=C1	4	1	4.5*	8.5*	0	0	3
COc1ccc(-n2c(SC/C=C/c3ccccc3)nnc2-c2cccs2)cc1	2	-2	.	-2	-2	.	.
COc1cc(C(C[N+](=O)[O-])c2c(C)[nH]c3ccccc23)cc(OC)c1OC (stereo unspecified)	-1	0	0	2	0	.	.
SMILES	hgDAF12 agonist	DAX1 inh-1	DAX1 inh-2	hcDAF12 agonist	ssDAF-12 act	LXRb hcDAF ctr	hcDAF12 ag
C/C(=N\NS(=O)(=O)c1ccc([N+](=O)[O-])cc1)c1c[nH]c2ccccc12	1	-1	1	11*	0	0	2
O=C(c1ccc(-c2nc3ccccc3s2)o1)N1CCN(c2ccccc2O)CC1	3	0	-1	6.8*	0	0	4
COc1ccc2nc(N3C(=O)CNC3=S)sc2c1	8	1	3	8.4*	0	1	5
COc1ccc(C(=O)NN=C2CCCC2)cc1	3	0	2	1	-1	.	.
Cn1c(=O)n(C)c2cc(N3CCOCC3)c(NC(=O)c3cccc(Cl)c3)cc21	0	-1	0	-1	-1	.	.
COc1cc2c(cc1OC)C(SC)=NC1(CCCC1)C2	-2	0	0	-1	-1	.	.
COc1ccc(N2C(=O)S[C@@H]3CS(=O)(=O)C[C@@H]32)cc1	-3	0	0	-2	-1	.	.
COc1ccc(NC(=O)COC(=O)CC2CCCCC2)cc1	0	-1	1	0	0	.	.
COc1ccc(S[C@]2(C(=O)N3CCN(C(C)=O)CC3)CC(=O)N(C(=O)Nc3ccc(C)c(Cl)c3)[C@@H]2c2ccc(OC)cc2)cc1	2	-1	.	-1	-2	.	.
Cc1ccc(CN=C2Nc3ccccc3CS2)cc1	15*	4.1*	1	9.7*	0	2	10*
COC(=O)[C@]12C[C@H](CC(=O)NCc3ccccc3)C(=O)N(Cc3ccc4c(c3)OCO4)C1=C[C@H](COCc1ccccc1)O[C@@H]2C	1	0	.	0	-1	.	.
COc1ccc(-c2ccccc2C2Cc3nnccc3CN2)cc1 (stereo unspecified)	1	0	.	-2	-1	.	.
Cc1ccc(C(=O)Nc2ccc(C(=O)N/N=C/c3c[nH]c4ccccc34)cc2)cc1	4	-1	1	7.3*	0	0	7.2*
Cc1ccc([N+](=O)[O-])cc1N/C=C/C(=O)c1ccco1	7	2	1	8.1*	0	0	6.1*
O=C(CCCCCN1C(=O)C2C3C=CC(C3)C2C1=O)Nc1ccc2ncccc2c1 (stereo unspecified)	0	-3	.	1	-1	.	.
CC(=O)c1c(C)nc(-c2ccc(Cl)cc2)nc1N	10	3	2	15*	1.6*	1	7.3*
O=C(O)c1ccc(-c2noc(-c3ccccc3F)n2)cc1	8	2	-3	6.8*	0	2	7.0*
CCOC(=O)C(=NCC1CCCO1)NNc1cc(Cl)ccc1Cl (stereo unspecified)	1	0	0	7.5*	-1	0	1
COc1ccccc1C(=O)NC(=O)Nc1cccc(Cl)c1	14*	2	4	13*	1	2	18*
CN1CCN(CC(=O)Nc2nc(-c3c[nH]c4ccccc34)cs2)CC1	4	2	1	2	0	.	.
